NS1 inh: inhibitors of influenza NS1 protein function. Potency, µM (titrated, usually from 46.1 µM), without a hit: top-dose activity, positive = more growth. 0.4% of 270,000 active; also: potency is read from the fitted curve at half-maximal effect; actives are rising curves; nearly all actives have a fitted effect of over 50% in size
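Compounds were scored for reversing the slow growth caused by influenza A NS1 in S. cerevisiae, measured by optical density at 600 nm. Assay medium contained 2% galactose at pH 6.0; NS1-free yeast of the same strain were the positive control.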
Shiga inhibitor: Shiga toxin inhibition | Vero cells, Shiga toxin protein synthesis inhibition reporter | inhibition, % at 38.7 µM | 9.2% of 290,000 active; in the data active = inhibition mostly above about 28%, no sharp cut-off; inactive = mostly below about 43%; also: 0% is about no effect
Cycloheximide cs: affects cycloheximide protein synthesis inhibition readout, counter-screen; cell reporter, cycloheximide protein synthesis inhibition counterscreen; max response, %; 12% of 300,000 active; AID 2314; in the data active = max response mostly above about 13%, no sharp cut-off; inactive = mostly below about 14%; also: read at 38.3 µM for the half of the compounds with a filed dose; 0% is about no effect
SARS PLP yeast: inhibitors of SARS-CoV papain-like protease in yeast. Potency, µM (highest dose often 32.9 µM), for inactives: at the highest dose activity, positive = growth rescue, usual class: activators. 0.19% of 330,000 active. S. cerevisiae expressing SARS-CoV PLpro, growth rescue; also: potency is read from the fitted curve at half-maximal effect; 0% is about no effect; nearly all actives have a fitted effect of over 55% in size
* hit, by the source's call; ? = inconclusive; . = no result shown; + = active, no number. The list is not random: actives were taken first. Their share in the collection is about 12%. Unless noted, calls follow the shape of the full dose curve.

SMILES | NS1 inh | Shiga inhibitor | Cycloheximide cs | SARS PLP yeast
Cc1ccc(-n2sc3ccccc3c2=O)cc1 | -40% | 31 | 18* | -86%
CC(C)(C)C1CCc2c(sc3ncn(N)c(=N)c23)C1 (configuration not stated) | -6% | 40 | 13* | -3%
Cc1nc(CC(=O)c2ccc(O)c(C)c2O)cs1 | -6% | 47* | 9.7* | 1%
CC(=O)Nc1ccc(SCC(c2ccccc2)N2CCN(CCc3ccccc3)CCC2=O)cc1 (configuration not stated) | . | 34 | 26 | .
S=C(NCCN1CCOCC1)Nc1ccccc1Cl | 8% | -8 | 8 | -6%
Cc1nn(-c2ccccc2)c(N2CCCC2)c1/C=N/NC(=O)c1cc2ccccc2cc1O | ? | 18 | 11 | 13%
C[C@]12CCC(=O)CC1=CCC1C3CC=C(C#N)[C@@]3(C)CC[C@@]12O (some centres not stated) | -5% | -9 | -2 | -2%
O=C(Oc1c(Cl)cc(Cl)c2ccccc12)N1CCCC1 | -36% | -14 | -3 | -1%
O=C(COc1ccccc1[N+](=O)[O-])Nc1cc(Cl)ccc1C(=O)O | 4% | -11 | -2 | 3%
CN(c1ccccc1)S(=O)(=O)c1cccc(NC(=O)COc2ccccc2)c1 | . | . | . | -6%
N#CCCn1cc(C(=O)CN2C(=O)C(=O)N(C3CCCC3)C2=O)c2ccccc21 | . | . | . | -2%
COc1cc2sc(-c3ccc(S(C)(=O)=O)cc3)c(C#CCO)c2cc1OC | . | . | . | 4%
CCOC(=O)/C=c1\s/c(=C\c2ccc(-c3ccccc3)cc2)c(=O)n1CC(=O)NCc1ccc2c(c1)OCO2 | 11µM* | 10 | -1 | -17%
O=C1/C(=C\c2ccccc2)CCc2c1[nH]c1ccccc21 | 7% | 52* | 42* | 1%
COc1cccc(CC(=O)Nc2nc(C)cs2)c1 | . | 72* | 43* | 0%
O=C(COC(=O)c1cccs1)c1ccccc1 | -5% | 78* | 42* | 9%
CCOc1cc2c(cc1/C=C/c1noc(C)c1[N+](=O)[O-])OC(C)C2 (configuration not stated) | -8% | 3 | -2 | -1%
NC(=S)Cc1nc(-c2ccc(Cl)cc2)cs1 | . | 80* | 29 | -3%
CCSc1ccc(-c2cccc([N+](=O)[O-])c2)nn1 | . | + | 53* | 0%
Cc1ccc2nc(Nc3ccc(C)c(C)c3)c3nncn3c2c1 | -2% | 28* | 12 | 0%
Cn1c(SCC(=O)Nc2nccs2)nnc1C1CC1 | 7% | -4 | 2 | 4%
CC1=NN(c2nc(-c3ccc(Cl)cc3)cs2)C(=O)C1 | 22% | -18 | 15* | -7%
Cc1ccn2cc(C(=O)N3CCCC(Nc4ccc(F)cc4)C3)nc2c1 (configuration not stated) | 0% | 22 | 8 | ?
c1ccc(-c2nc3c4ccccc4ccn3c2CN2CCCCC2)cc1 | -5% | 35 | 11 | 0%
COc1ccc(C(=O)CCNc2cccc(Cl)c2)cc1 | 3% | 24 | 9 | -2%
SMILES | NS1 inh | Shiga inhibitor | Cycloheximide cs | SARS PLP yeast
Cc1cc(C)n2nc(SCc3ccccc3F)nc2n1 | -8% | 16 | -1 | -2%
NC(=O)CSCc1nc2ccccc2s1 | ? | 42 | 84* | 5%
Cc1noc(C)c1S(=O)(=O)N(C)C[C@H]1Oc2ccc(NC(=O)NC3CCCCC3)cc2C(=O)N([C@H](C)CO)C[C@@H]1C | . | . | . | 2%
CCN(CC)c1ccc(/C=N/Nc2nc3ccccc3[nH]2)cc1 | -14% | 110* | 37* | -87%
S=C(Nc1nc2c(s1)CCCC2)NC1CC1 | 4% | 77* | 52* | 12%
CC(NC(=O)Cn1cc(C(=O)C2CC2)c2ccccc21)c1ccccc1 (configuration not stated) | 3% | -38 | -5 | 1%
Cc1ccc(Nc2nnc(SCC(=O)NCCN3C(=O)CSC3=O)s2)cc1C | 3% | + | 15* | .
Cc1cc(OCC(=O)O/N=C(\N)c2ccccc2)ccc1Br | -19% | + | 33* | 1%
CN(C)c1ccc(N=Nc2cccc(F)c2)cc1 | -3% | 96* | 41* | -3%
CC(C)Cn1c(/C=C/c2ccccc2)nc2ccccc21 | -39% | 59* | 39* | ?
O=C(Cn1cnnn1)NC1CCCN(Cc2ccccc2F)C1 (configuration not stated) | 3% | -5 | 1 | 4%
CCn1c(O)c(C=Nc2ccccc2)sc1=S | . | 85* | 38* | -5%
Cc1ccc(C)c(OCC(=O)O/N=C(\N)c2cccc([N+](=O)[O-])c2)c1 | -2% | 10 | -2 | 0%
Cc1ccc2cc(NC(=O)c3cccc(F)c3)ccc2n1 | -3% | 75* | 39* | -3%
Cc1cc(C(=O)OCC(N)=O)c(C)n1-c1ccccc1 | . | 41* | 33* | 0%
CC(NC(=O)COC(=O)c1cccc(S(=O)(=O)N2CCCC2)c1)c1ccccc1 (configuration not stated) | . | . | . | 5%
Cc1oc(-c2nc3ccccc3n2C)cc1C(=O)c1ccccc1 | -80% | + | 27* | -69%
Clc1ncccc1-c1nnn(-c2ccccc2Br)n1 | -8% | 73* | 34* | -2%
Cc1ccc(-c2cnn(-c3cccc(C(F)(F)F)c3)c2N)cc1 | -15% | 89* | 41* | -17%
COc1ccccc1NC(=O)Nc1ccccc1SC | -3% | 35 | 1 | -1%
O=C(Nc1nnc(C(F)(F)F)s1)c1ccc(Br)s1 | . | 54* | 21* | -4%
COc1ccc(-c2nc(C(=O)O)cs2)cc1OC | . | 20 | -3 | 0%
Cc1nn2c3ccccc3nc2c2ccccc12 | -86% | 13 | 7 | 4%
Cc1nnc2ccc(-c3ccc(NC(=O)c4ccco4)cc3)nn12 | . | 71 | 14* | 0%
Cc1ccc(-c2nc3cnccn3c2Nc2c(C)cccc2C)o1 | -182% | -8 | 4 | -38%
SMILES | NS1 inh | Shiga inhibitor | Cycloheximide cs | SARS PLP yeast
CCc1cc(-c2n[nH]c(C)c2Oc2ccc(C(C)C)cc2)c(O)cc1O | 15% | -5 | -3 | -9%
Cc1ccc(OCc2nc(-c3cccs3)no2)c([N+](=O)[O-])c1 | . | 100* | 45* | -1%
Cn1cc(C(=O)C(=O)NC2CCCCC2)c2ccccc21 | -4% | 55* | 33* | 1%
COc1cc(SC)ccc1C(=O)Nc1ncc(Cl)cc1Cl | . | 79* | 35* | 0%
Cc1ccc(NCCC(=O)c2ccccc2)cc1Cl | -1% | 43* | 15* | -7%
COc1ccc(OCC(=O)NC(=S)N2CCCc3ccccc32)cc1 | 14% | 152* | 35* | 4%
Cc1cccc(NC(=O)CCC2CCN(C(=O)c3ccc(C)s3)CC2)c1 | 12% | 14 | 22* | 5%
CCn1c(COc2ccccc2C)nc2ccccc21 | -25% | 39* | 33* | -4%
Cc1ccc(C(=O)CCC(=O)Nc2ccccc2F)cc1 | -13% | 39 | 33* | -5%
COc1ccc(/C=C2\N=C(c3ccc(C)cc3)OC2=O)cc1 | 14% | . | 1 | -2%

Bioassay records: PubChem, National Center for Advancing Translational Sciences (NCATS)
